Results filed as inconclusive are left out. The source made the active and inactive calls. Unless noted, calls follow the shape of the full dose curve.
How the values were obtained:
[1] = biological target: Estrogen receptor (Homo sapiens) (UniProt P03372); test: qHTS assay for small molecule antagonists of estrogen receptor alpha signaling (AID 588513; active = well fitted curve in the direction sought with a large enough effect in the signal ratio, with a control signal flat, not every such curve was filed as active; the % refers to the signal ratio; also: % is scaled to controls: 0 for no effect and ±100 for the full control effect); settings: ER-alpha-UAS-bla HEK293, beta-lactamase ratio, antagonist mode; series mostly up to 76.9 µM
Chain of Estrogen receptor (Homo sapiens) (P03372 whole entry, looked up): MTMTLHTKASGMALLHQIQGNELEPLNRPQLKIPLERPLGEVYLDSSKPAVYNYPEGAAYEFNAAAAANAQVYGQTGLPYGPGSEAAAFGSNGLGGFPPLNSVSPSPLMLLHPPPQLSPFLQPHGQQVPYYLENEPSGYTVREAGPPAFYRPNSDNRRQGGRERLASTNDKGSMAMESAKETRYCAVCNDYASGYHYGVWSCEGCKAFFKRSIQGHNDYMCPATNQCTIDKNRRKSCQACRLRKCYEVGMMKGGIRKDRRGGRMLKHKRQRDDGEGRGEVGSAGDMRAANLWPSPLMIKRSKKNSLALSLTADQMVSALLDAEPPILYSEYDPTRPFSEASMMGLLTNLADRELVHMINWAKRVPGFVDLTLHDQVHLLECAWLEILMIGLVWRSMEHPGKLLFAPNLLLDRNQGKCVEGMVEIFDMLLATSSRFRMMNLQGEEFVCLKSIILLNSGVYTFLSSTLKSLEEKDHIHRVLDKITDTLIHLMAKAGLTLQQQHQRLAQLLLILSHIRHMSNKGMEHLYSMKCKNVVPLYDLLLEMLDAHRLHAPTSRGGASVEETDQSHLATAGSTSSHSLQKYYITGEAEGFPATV
Method in brief: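 Antagonist mode: inhibition of 0.5 nM 17-beta-estradiol-driven beta-lactamase reporter in HEK 293 ER-alpha-UAS-bla cells, 18 h at 37C, CCF4 readout after 2 h at RT. Normalised to estradiol and DMSO; titration fitted to Hill.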

[2] = biological target: Estrogen receptor (Homo sapiens) (UniProt P03372); test: qHTS assay for small molecule agonists of estrogen receptor alpha signaling (AID 588514); settings: ER-alpha-UAS-bla HEK293, beta-lactamase ratio, 18 h; series mostly up to 76.8 µM; also: potency is read from the fitted curve at half-maximal effect; nearly all actives have a fitted effect of over 70% in size
Method in brief: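 EC50 and efficacy came from Hill fits of beta-lactamase reporter signal (CCF4 dye, 2 h at room temperature) scaled between DMSO and 20 nM 17-beta-estradiol. Agonist mode: HEK293 ER-alpha-UAS-bla cells in charcoal/dextran-stripped serum medium, 18 h compound exposure at 37 C.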

[3] = biological target: Bile acid receptor (Homo sapiens) (UniProt Q96RI1); test: qHTS assay for small molecule antagonists of farnesoid X receptor signaling (AID 588526); settings: HEK293T FXR-UAS-bla, beta-lactamase ratio, antagonist mode; series mostly up to 76.7 µM; also: % is scaled to controls: 0 for no effect and ±100 for the full control effect
Chain of Bile acid receptor (Homo sapiens) (Q96RI1 whole entry, looked up): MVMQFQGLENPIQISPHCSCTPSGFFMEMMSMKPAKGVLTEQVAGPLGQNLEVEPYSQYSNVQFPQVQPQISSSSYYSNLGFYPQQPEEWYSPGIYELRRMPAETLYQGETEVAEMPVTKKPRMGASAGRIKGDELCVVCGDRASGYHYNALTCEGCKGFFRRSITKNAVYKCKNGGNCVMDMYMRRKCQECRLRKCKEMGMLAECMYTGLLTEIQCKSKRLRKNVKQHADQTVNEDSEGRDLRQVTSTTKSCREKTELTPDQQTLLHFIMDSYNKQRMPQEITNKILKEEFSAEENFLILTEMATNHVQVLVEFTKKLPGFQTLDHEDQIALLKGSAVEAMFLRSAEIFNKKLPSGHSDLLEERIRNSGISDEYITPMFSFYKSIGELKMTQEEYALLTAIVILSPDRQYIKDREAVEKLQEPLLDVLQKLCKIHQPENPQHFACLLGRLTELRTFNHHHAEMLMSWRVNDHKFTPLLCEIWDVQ
Method in brief: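 Beta-lactamase reporter antagonist mode: HEK293T FXR-UAS-bla cells, titrated compound, CDCA stimulation, 16 h 37 C, CCF4 dye 2 h RT. Data normalized to CDCA 50 uM and DMSO; Hill-fit IC50.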

[4] = qHTS assay for small molecule antagonists of peroxisome proliferator-activated receptor delta signaling (AID 588535; active = well fitted inhibition curve with a large enough effect in the signal ratio, with a control signal flat, not every such curve was filed as active; the % refers to the signal ratio;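 as to max response: cells co-treated with a PPAR-delta agonist as stimulator during compound exposure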); settings: HEK293T PPARd-UAS-bla, beta-lactamase FRET ratio, 18 h; 460 nm channel
Method in brief: (§1)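 Titrations were run on PPAR-delta-UAS-bla HEK293T cells in charcoal/dextran-stripped serum, incubated 18 h at 37 C. CCF4 fluorescence (460/530 nm) after 2 h RT; Hill equation yields IC50 and maximal response.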

[5] = biological target: Peroxisome proliferator-activated receptor delta (Homo sapiens) (UniProt Q03181); test: as above; settings: HEK293T PPARd-UAS-bla, beta-lactamase FRET ratio, 18 h; series mostly up to 76.7 µM
Chain of Peroxisome proliferator-activated receptor delta (Homo sapiens) (Q03181 whole entry, looked up): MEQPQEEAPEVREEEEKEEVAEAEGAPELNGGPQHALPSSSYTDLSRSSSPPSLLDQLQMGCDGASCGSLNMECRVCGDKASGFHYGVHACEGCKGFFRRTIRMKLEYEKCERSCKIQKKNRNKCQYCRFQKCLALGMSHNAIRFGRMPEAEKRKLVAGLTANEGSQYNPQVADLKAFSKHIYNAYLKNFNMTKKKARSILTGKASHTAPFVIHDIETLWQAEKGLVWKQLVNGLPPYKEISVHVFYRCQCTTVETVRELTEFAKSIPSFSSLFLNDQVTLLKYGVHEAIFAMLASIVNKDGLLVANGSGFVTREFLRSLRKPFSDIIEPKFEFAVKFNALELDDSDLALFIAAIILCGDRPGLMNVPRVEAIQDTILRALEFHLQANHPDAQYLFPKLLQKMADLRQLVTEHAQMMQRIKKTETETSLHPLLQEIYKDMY
Method in brief: as §1

[6] = biological target: Peroxisome proliferator-activated receptor gamma (Homo sapiens) (UniProt P37231); test: qHTS assay for small molecule agonists of peroxisome proliferator-activated receptor gamma signaling (AID 588536; active = well fitted curve in the direction sought with a large enough effect in the signal ratio, with a control signal flat, not every such curve was filed as active; the % refers to the signal ratio;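 also: 0% = DMSO basal wells and 100% = rosiglitazone at 2 µM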); settings: HEK293 PPARg-UAS-bla, beta-lactamase ratio, 16 h, percent of rosiglitazone response, DMSO as zero; series mostly up to 76.7 µM
Chain of Peroxisome proliferator-activated receptor gamma (Homo sapiens) (P37231 whole entry, looked up): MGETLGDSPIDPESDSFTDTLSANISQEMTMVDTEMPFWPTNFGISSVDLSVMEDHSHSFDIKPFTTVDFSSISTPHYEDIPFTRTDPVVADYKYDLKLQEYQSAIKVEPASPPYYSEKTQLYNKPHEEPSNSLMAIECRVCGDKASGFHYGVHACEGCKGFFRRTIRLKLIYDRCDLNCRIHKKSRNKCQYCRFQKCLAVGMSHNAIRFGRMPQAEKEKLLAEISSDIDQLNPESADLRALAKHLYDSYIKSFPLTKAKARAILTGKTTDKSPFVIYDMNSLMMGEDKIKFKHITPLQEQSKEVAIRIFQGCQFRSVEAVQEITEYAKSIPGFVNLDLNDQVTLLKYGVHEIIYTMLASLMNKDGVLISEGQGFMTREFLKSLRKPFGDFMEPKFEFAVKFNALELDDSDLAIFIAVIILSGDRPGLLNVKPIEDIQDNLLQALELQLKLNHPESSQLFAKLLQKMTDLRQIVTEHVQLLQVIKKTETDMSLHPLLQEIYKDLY
Method in brief: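 Using GeneBLAzer HEK293 cells, response was quantified by CCF4 fluorescence and normalized between basal DMSO (0%) and rosiglitazone 2 uM (100%); curves yielded half-maximal stimulation concentration and efficacy.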

[7] = biological target: Vitamin D3 receptor (Homo sapiens) (UniProt P11473); test: qHTS assay for small molecule antagonists of vitamin D receptor signaling (AID 588541); settings: HEK293T VDR-UAS-bla, beta-lactamase ratio, antagonist mode; series mostly up to 76.7 µM;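 also: receptor activated by calcitriol during compound treatment; % is scaled to controls: 0 for no effect and ±100 for the full control effect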
Chain of Vitamin D3 receptor (Homo sapiens) (P11473 whole entry, looked up): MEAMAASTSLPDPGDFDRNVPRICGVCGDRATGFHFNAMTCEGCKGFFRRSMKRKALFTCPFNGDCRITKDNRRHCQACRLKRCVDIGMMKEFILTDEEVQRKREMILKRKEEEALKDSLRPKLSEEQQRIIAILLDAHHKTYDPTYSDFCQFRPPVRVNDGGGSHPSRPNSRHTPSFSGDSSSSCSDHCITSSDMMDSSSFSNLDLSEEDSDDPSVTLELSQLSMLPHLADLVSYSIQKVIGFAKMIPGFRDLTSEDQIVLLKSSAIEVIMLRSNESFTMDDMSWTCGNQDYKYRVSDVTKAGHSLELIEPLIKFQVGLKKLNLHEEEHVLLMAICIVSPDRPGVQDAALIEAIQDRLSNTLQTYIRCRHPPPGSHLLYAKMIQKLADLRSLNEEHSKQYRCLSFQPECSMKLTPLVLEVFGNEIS
Method in brief: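 Antagonist-mode beta-lactamase reporter assay: HEK293T VDR-UAS-bla cells were exposed to titrated compound alongside 1-alpha,25-dihydroxyvitamin D3 at 3 nM final for 16 h. Values were normalized to the 50 nM agonist control and DMSO basal, with IC50 and efficacy from Hill equation fits.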

[8] = biological target: Vitamin D3 receptor (Homo sapiens) (UniProt P11473); test: qHTS assay for small molecule agonists of vitamin D receptor signaling (AID 588543); settings: HEK293T VDR-UAS-bla, beta-lactamase ratio, 16 h; series mostly up to 76.8 µM;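 also: 0% = DMSO basal and 100% = reference agonist control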
Method in brief: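 Agonist-mode beta-lactamase reporter: HEK293T VDR-UAS-bla cells in charcoal-stripped 2% FBS, compound series 16 h 37 C, CCF4 2 h RT. EC50 from Hill fit, scaled against DMSO and 50 nM calcitriol control.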

[9] = qHTS assay for small molecule agonists of retinoid X receptor alpha signaling (AID 588544); settings: HEK293T RXRa-UAS-bla, beta-lactamase reporter, 18 h; 530 nm emission;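 as to activation: 0% = DMSO basal wells and 100% = reference agonist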
[10] = biological target: Retinoic acid receptor RXR-alpha (Homo sapiens) (UniProt P19793); test: as above; settings: HEK293T RXRa-UAS-bla, beta-lactamase reporter, 18 h; series mostly up to 76.7 µM
Chain of Retinoic acid receptor RXR-alpha (Homo sapiens) (P19793 whole entry, looked up): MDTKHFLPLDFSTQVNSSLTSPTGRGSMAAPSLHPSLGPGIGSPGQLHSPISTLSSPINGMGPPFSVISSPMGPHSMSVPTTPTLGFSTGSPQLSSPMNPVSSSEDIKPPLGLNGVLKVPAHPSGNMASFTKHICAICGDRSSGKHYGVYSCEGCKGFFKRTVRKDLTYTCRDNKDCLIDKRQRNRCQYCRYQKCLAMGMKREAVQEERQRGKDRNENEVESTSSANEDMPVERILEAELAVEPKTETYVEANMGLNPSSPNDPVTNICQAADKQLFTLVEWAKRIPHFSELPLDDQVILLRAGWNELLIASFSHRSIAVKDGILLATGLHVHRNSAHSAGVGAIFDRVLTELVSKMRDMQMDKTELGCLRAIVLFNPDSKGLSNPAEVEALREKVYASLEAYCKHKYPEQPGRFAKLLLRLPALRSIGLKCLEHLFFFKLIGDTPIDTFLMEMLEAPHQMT

[11] = biological target: Thyroid hormone receptor beta (Homo sapiens) (UniProt P10828); test: qHTS assay for small molecule agonists of thyroid hormone receptor beta signaling (AID 588545); settings: TR-UAS-bla GripTite HEK 293, beta-lactamase ratio, agonist mode, 18 h; series mostly up to 76.7 µM;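 also: 0% = DMSO only and 100% = 10 nM T3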
Chain of Thyroid hormone receptor beta (Homo sapiens) (P10828 whole entry, looked up): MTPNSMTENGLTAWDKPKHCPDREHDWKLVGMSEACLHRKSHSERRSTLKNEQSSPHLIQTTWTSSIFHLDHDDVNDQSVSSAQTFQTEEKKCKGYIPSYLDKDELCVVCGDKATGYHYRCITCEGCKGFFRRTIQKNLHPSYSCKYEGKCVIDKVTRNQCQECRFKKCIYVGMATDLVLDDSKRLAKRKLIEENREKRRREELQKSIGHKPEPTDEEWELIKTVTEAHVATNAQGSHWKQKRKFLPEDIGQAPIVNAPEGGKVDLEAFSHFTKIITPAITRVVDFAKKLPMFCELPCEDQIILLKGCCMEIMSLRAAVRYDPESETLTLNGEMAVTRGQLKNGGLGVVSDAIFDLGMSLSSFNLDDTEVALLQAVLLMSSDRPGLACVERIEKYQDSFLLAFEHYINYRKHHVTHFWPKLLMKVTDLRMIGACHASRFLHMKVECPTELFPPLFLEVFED
Method in brief: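 Efficacy and EC50 values derive from Hill fits of qHTS titration data, normalized to 10 nM T3 and DMSO-only wells. HEK 293 reporter cells were stimulated for 18 hrs at 37 C, with beta-lactamase activity measured by CCF4 fluorescence.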

[12] = qHTS assay for small molecule antagonists of retinoid X receptor alpha signaling (AID 588546; active = well fitted inhibition curve with a large enough effect in the signal ratio, with a control signal flat, not every such curve was filed as active; the % refers to the signal ratio;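 also: cells stimulated with 9-cis-retinoic acid as agonist; % is scaled to controls: 0 for no effect and ±100 for the full control effect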); settings: HEK293T RXRa-UAS-bla, beta-lactamase ratio, antagonist mode; measured here: W530 green channel, cytotoxicity proxy
Method in brief: (§2)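 Beta-lactamase reporter inhibition, read as CCF4 fluorescence ratio (ex 405, em 460/530 nm) after 2 h at RT. HEK293T UAS-bla cells, 2500/well, were stimulated with 9-cis-RA at 500 or 100 nM final alongside test compound for 18 h at 37 C.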

[13] = biological target: Retinoic acid receptor RXR-alpha (Homo sapiens) (UniProt P19793); test: as above; settings: HEK293T RXRa-UAS-bla, beta-lactamase ratio, antagonist mode
Method in brief: as §2

[14] = qHTS assay for small molecule agonists of the antioxidant response element (ARE) signaling pathway (AID 651741; active = well fitted activation curve with a large enough effect in the signal ratio; the % refers to the signal ratio; also: potency is read from the fitted curve at half-maximal effect); settings: HepG2 ARE-bla reporter, beta-lactamase FRET ratio, 16 h; series mostly up to 96 µM
Method in brief: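 Beta-lactamase reporter under ARE control in HepG2 cells, 2,000 per well, was induced by 16 h compound treatment at 37 C. Read-out was fluorescence from LiveBLAzer B/G FRET substrate after 2 h at room temperature.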

[15] = qHTS assay for small molecule activators of the p53 signaling pathway (AID 651743; active = well fitted activation curve with a large enough effect in the signal ratio, not every such curve was filed as active; the % refers to the signal ratio; also: % of control where 0% means no effect); settings: HCT-116 p53RE-bla, beta-lactamase FRET ratio, 16 h; activation: stronger effect = higher value
Method in brief: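 After 16 hours compound treatment at 37 C, HCT-116 cells stably expressing p53RE-driven beta-lactamase were loaded with LiveBLAzer B/G FRET substrate for 2 hours at room temperature. Fluorescence intensity served as the p53 activation read-out.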

[16] = qHTS assay for small molecule activators of the nuclear factor-kappa B (NF-kB) signaling pathway (AID 651749; active = well fitted activation curve with a large enough effect in the signal ratio; the % refers to the signal ratio; also: % of control where 0% means no effect); settings: NF-kB-bla ME-180 cells, beta-lactamase FRET ratio, 16 h; stronger effect = higher value
Method in brief: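 Activation measured after 16 hr compound treatment at 37C, 5% CO2, of 2,000 ME-180 cells/well stably expressing an NF-kB response element–driven beta-lactamase reporter, via FRET-disruption fluorescence.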

[17] = qHTS assay for environmental chemicals that activate the Aryl hydrocarbon Receptor (AhR) signaling pathway (AID 651777; active = well fitted curve in the direction sought with a large enough effect; an effect the other way counts as inactive or inconclusive; also: % of control where 0% means no effect; nearly all actives have a fitted effect of over 15% in size); settings: 1A2-DRE human hepatoma cells, luciferase, 24 h; activation: stronger effect = higher value
Method in brief: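 Measured luciferase activity, read 30 min after One-Glo addition at room temperature, from human hepatoma cells bearing a dioxin response element–CYP1A2 promoter reporter and exposed to compound for 24 hr at 37 C.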

[18] = biological target: Peroxisome proliferator-activated receptor alpha (Homo sapiens) (UniProt Q07869); test: qHTS assay for small molecule agonists of the peroxisome proliferator-activated receptor alpha (PPARalpha) signaling pathway (AID 651778; active = well fitted curve in the direction sought with a large enough effect; an effect the other way counts as inactive or inconclusive; also: % of control where 0% means no effect); settings: PathHunter PPARalpha complementation, chemiluminescence, 6 h; max response: stronger effect = higher value
Chain of Peroxisome proliferator-activated receptor alpha (Homo sapiens) (Q07869 whole entry, looked up): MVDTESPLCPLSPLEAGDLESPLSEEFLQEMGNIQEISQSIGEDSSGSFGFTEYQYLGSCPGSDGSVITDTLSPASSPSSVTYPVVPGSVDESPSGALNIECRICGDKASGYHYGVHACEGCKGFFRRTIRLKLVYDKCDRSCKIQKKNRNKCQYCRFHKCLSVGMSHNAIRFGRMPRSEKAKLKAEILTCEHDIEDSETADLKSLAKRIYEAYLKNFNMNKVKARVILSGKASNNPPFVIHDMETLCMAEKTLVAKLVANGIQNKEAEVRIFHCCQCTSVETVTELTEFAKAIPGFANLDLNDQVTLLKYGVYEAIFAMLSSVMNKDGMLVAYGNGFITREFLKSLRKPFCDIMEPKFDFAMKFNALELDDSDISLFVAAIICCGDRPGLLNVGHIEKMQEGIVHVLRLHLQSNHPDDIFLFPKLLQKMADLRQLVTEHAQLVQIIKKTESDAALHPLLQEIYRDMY
Method in brief: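 Chemiluminescence from complemented enzyme reported PPARalpha activation in cells after 6 hr of compound treatment at 37 C. The detection reagent was incubated for 60 min at room temperature, and compounds were scored as agonists.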

[19] = qHTS assay for small molecule agonists of the antioxidant response element (ARE) signaling pathway measured by Nrf2-dependant transcriptional activity - cell viability counter screen (AID 720653; active = well fitted curve in the direction sought with a large enough effect in the repeat runs; an effect the other way counts as inactive or inconclusive; also: % is scaled to controls: 0 for no effect and ±100 for the full control effect); settings: ARE-bla HepG2 viability, CellTiter-Glo ATP luminescence, 16 h; max response: stronger effect = lower value
Method in brief: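 Cytotoxicity counter screen: intracellular ATP quantified by CellTiter-Glo luminescence in the same ARE-bla HepG2 plates, after 16 h compound exposure and a 2 h beta-lactamase substrate step.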

[20] = biological target: Nuclear receptor subfamily 1 group I member 2 (Rattus norvegicus) (UniProt Q9R1A7); test: qHTS assay for small molecule activators of the rat pregnane X receptor (rPXR) signaling pathway (AID 651751; call rule not given here; also: 0% is about no effect); settings: rPXR reporter cells, luciferase (One-Glo), 24 h
Chain of Nuclear receptor subfamily 1 group I member 2 (Rattus norvegicus) (Q9R1A7 whole entry, looked up): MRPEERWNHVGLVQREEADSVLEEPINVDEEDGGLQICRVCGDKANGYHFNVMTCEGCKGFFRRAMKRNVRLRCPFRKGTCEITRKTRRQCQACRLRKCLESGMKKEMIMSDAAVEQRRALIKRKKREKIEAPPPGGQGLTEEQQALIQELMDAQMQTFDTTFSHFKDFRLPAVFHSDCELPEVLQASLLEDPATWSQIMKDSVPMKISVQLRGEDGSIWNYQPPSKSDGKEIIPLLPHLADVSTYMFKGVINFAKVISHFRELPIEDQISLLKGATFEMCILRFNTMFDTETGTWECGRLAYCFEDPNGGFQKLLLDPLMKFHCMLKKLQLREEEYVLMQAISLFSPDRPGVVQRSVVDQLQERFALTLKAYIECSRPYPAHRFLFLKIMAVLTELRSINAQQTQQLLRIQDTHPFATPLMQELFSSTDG

N[C@@H](Cc1ccccc1)C(=O)O
outcome [1]: inactive | Potency [2]: 11.2 µM (active) | Potency [3]: inactive | max response [4]: -16.9% | outcome [5]: inactive | outcome [6]: inactive | Potency [7]: inactive | Potency [8]: inactive | max response [9]: -4.85% | Potency [10]: inactive | Potency [11]: inactive | max response [12]: -15% | max response [13]: 7.11% (inactive) | Potency [14]: 54.5 µM (active) | activation [15]: -1.26% (inactive) | activation [16]: 0.13% (inactive) | activation [17]: -0.444% (inactive) | max response [18]: -0.0138% (inactive) | max response [19]: -5.99% (inactive) | max response [20]: -0.251% (inactive)
